In PubChem BioAssay AID624261 (National Center for Advancing Translational Sciences (NCATS), 2012):
The list shows a part of the results. Activity calls are given as the source filed them. Calls come from the whole dose curve.

Target: Glutaminase kidney isoform, mitochondrial (Homo sapiens) (UniProt O94925)
Assay: qHTS for Inhibitors of Glutaminase (GLS): Hit Confirmation
Conditions: biochemical glutaminase enzyme inhibition assay
Description: Glutaminase (GLS) catalyzes the hydrolysis of glutamine into glutamate and ammonia. It plays a critical role in glutaminolysis, which is an important energy source for proliferating cells. It was shown that c-Myc, an oncogenic transcription factor known to regulate microRNAs and to stimulate cell proliferation, increases glutamine metabolism by stimulating the expression of GLS via direct suppression of miR23a and miR23b.
GLS is also thought to play a pathogenic role on HAD using a human HIV-1 infected macrophage system. […] GLS inhibition limits glutamate release and provides neuroprotection against HIV-1 infected macrophages.
The overall goal of this project is to identify small molecule inhibitors of GLS through quantitative high throughput screening (qHTS) of the MLSMR. A validated potent and selective inhibitor can be used as a tool molecule to further study the pharmacology of its target as well as explore its potential therapeutic application in cancer and inflammatory neurological disorders, such as HIV1-associated dementia (HAD) and multiple sclerosis. This is the hit confirmation in the primary assay data. […]
Three 3 uL of hKGA is dispensed into black well 1536-well plates in 45 mM KH2PO4 (pH 8.2), 0.02% Tween-20. […] Plate is centrifuged for 25 sec before an initial fluorescence read is obtained on the ViewLux, after 30 min of RT incubation, the final read is taken on the ViewLux.

Chain of Glutaminase kidney isoform, mitochondrial (Homo sapiens) (O94925 whole entry, looked up, canonical isoform): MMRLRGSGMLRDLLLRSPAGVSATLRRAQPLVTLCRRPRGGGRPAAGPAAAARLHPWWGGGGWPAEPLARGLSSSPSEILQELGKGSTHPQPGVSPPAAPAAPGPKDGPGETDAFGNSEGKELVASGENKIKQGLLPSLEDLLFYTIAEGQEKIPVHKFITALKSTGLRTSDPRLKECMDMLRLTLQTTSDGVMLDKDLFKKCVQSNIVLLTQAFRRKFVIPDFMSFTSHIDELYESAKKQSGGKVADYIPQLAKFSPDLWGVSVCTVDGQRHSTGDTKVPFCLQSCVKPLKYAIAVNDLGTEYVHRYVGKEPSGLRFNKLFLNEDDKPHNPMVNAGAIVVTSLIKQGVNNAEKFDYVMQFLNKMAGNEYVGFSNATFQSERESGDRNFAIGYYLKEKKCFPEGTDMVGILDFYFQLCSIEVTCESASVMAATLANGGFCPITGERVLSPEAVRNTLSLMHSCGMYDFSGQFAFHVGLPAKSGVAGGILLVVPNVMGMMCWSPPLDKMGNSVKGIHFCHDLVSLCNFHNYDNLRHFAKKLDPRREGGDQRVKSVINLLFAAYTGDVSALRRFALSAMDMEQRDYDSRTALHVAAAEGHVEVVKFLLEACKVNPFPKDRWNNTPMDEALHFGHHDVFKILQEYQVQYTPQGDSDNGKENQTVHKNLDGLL

Compound	Potency
COc1cc(OC)c(S(=O)(=O)Nc2ccccc2C(=O)O)cc1S(=O)(=O)Nc1ccccc1C(=O)O	5.8 µM (active)
